Results published in PubChem BioAssay (Tox21).
Inconclusive results are not listed. Active and inactive are the calls of the source. Unless noted, calls come from the whole dose curve; as a rule, active = well fitted curve in the direction sought with a large enough effect in the repeat runs; inconclusive = weak or mixed curves; inactive = no such curve, though single readings can be large; an effect the other way counts as inactive or inconclusive.

Tests used:
[1] = biological target: Thyrotropin receptor (Homo sapiens) (UniProt P16473); assay: qHTS assay to identify small molecule agonists of the thyroid stimulating hormone receptor (TSHR) signaling pathway (AID 1224843; calls by dose curve; note: nearly all actives have a fitted effect of over 45% in size; note: potency is the fitted concentration of half-maximal effect)
Sequence of Thyrotropin receptor (Homo sapiens) (P16473 whole entry, looked up): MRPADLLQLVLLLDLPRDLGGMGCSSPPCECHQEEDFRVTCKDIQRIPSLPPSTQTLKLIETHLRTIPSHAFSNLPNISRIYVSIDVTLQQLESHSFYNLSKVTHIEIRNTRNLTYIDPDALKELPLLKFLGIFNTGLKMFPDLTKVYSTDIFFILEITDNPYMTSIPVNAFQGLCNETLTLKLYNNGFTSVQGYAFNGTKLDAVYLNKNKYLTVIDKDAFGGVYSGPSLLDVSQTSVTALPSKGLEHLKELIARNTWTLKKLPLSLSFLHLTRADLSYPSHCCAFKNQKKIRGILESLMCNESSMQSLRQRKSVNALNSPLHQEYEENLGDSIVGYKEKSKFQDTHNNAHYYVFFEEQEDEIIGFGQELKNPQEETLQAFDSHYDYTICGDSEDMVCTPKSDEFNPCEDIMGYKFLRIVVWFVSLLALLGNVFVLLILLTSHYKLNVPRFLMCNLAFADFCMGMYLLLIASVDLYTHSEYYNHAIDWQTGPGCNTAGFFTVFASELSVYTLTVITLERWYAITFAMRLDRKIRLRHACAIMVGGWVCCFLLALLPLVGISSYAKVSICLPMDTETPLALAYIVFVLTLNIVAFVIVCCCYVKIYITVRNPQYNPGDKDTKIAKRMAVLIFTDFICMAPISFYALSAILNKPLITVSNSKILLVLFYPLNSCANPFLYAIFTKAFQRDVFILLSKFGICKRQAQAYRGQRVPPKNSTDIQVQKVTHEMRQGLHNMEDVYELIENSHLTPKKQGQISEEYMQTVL
Summary of the method: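 Screening of the Tox21 10K collection used HEK293 cells engineered with TSHR at 800 cells per well. After a 30-min room-temperature compound exposure, HTRF cAMP reagents were added and fluorescence recorded 1 h later.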

[2] = qHTS assay to identify small molecule agonists of the hypoxia (HIF-1) signaling pathway - cell viability counter screen (AID 1224844; calls by dose curve; note: nearly all actives have a fitted effect of over 50% in size)
Summary of the method: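 Multiplexed with the HRE beta-lactamase assay, this viability read used CellTiter-Glo luminescence (30 min, RT) on HRE-bla ME-180 cells treated 17 hrs with compounds in 0.5% dialyzed FBS medium.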

[3] = qHTS assay to identify small molecule agonists of H2AX (AID 1224845; active = well fitted activation curve with a large enough effect in the signal ratio in the repeat runs, not every such curve was filed as active; the % refers to the signal ratio)
Summary of the method: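 Phospho-H2AX Ser139 measured by HTRF (ex 320 nm; em 665 and 620 nm) after 24 hr antibody incubation. Compounds, 15 concentrations, 0.76% DMSO, were applied to CHO-K1 cells for 3hr at 37C before lysis.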

[4] = qHTS assay to identify small molecule agonists of the hypoxia (HIF-1) signaling pathway (AID 1224846; active = well fitted activation curve with a large enough effect in the signal ratio in the repeat runs, not every such curve was filed as active; the % refers to the signal ratio)
Summary of the method: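 Hypoxia-pathway activation was scored as increased beta-lactamase from an HRE-controlled reporter in ME-180 cells; plated at 2,000 cells per well with 0.5% dialyzed FBS, they were exposed 17 hrs to compounds and then given CCF4-AM.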

[5] = qHTS assay to identify small molecule agonists of H2AX - cell viability counter screen (AID 1224847; calls by dose curve; note: top concentration of the series differs between compounds; nearly all actives have a fitted effect of over 30% in size)
Summary of the method: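 Wild-type CHO-K1 cells (10% FBS medium) were plated overnight at 37C, exposed to compounds at 15 concentrations for 3 hr at 37C (0.76% DMSO final), and viability was read as CellTiter-Glo luminescence after 30 min at room temperature.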

[6] = qHTS assay to identify small molecule agonists of the estrogen related receptor (ERR) signaling pathway from Tox21 library (AID 1224849; calls by dose curve; note: nearly all actives have a fitted effect of over 15% in size); conditions: ERR reporter cell line, ONE-Glo luciferase, 18 h; at 92.4 µM (top of the series) unless noted
Summary of the method: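 Six hours post-seeding at 37 C/5% CO2, ERR cells receive DMSO-solubilised compounds; after 18 h at 37 C, ONE-Glo reagent is applied and luminescence recorded.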

[7] = qHTS RealTime-Glo MT Cell Viability Assay in HepG2 cells - 24 hour (AID 1224867); note: nearly all actives have a fitted effect of over 50% in size
Summary of the method: (§1)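 Cells + NanoLuc/prosubstrate dispensed (600 cells/well) → 5 h at 37 C/5% CO2 → compounds in DMSO transferred → 40 h incubation at 37 C, luminescence read at 0, 8, 16, 24, 32, 40 h.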

[8] = qHTS RealTime-Glo MT Cell Viability Assay in HEK293 cells - 32 hour (AID 1224868); note: nearly all actives have a fitted effect of over 50% in size; note: potency is the fitted concentration of half-maximal effect
Summary of the method: (§2)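 Tox21 10K qHTS, HEK293, 600 cells/well, RealTime-Glo reagent co-dispensed with cells; 5 h preincubation, compound by pintool, 37 C, luminescence at 0–40 h.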

[9] = A CellTox Green Cytotoxicity Assay to monitor cytotoxicity in HEK293 cells - 0 hour (AID 1224869); note: nearly all actives have a fitted effect of over 50% in size
Summary of the method: (§3)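 Seeding of HEK293 cells together with cytotoxicity dye preceded a 5 h incubation at 37 C/5% CO2. Test compounds in DMSO were then added and fluorescence monitored across 40 h.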

[10] = qHTS RealTime-Glo MT Cell Viability Assay in HepG2 cells - 40 hour (AID 1224870); note: nearly all actives have a fitted effect of over 50% in size
Summary of the method: (§4)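 Real-time viability: cells seeded at 600 per well together with NanoLuc and cell-permeant prosubstrate, compounds added after 5 h incubation. Luminescence tracked at 0, 8, 16, 24, 32 and 40 h of exposure.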

[11] = A CellTox Green Cytotoxicity Assay to monitor cytotoxicity in HEK293 cells - 40 hour (AID 1224871); note: nearly all actives have a fitted effect of over 45% in size
Summary of the method: as §3

[12] = qHTS RealTime-Glo MT Cell Viability Assay in HEK293 cells - 16 hour (AID 1224872); note: nearly all actives have a fitted effect of over 50% in size; note: potency is the fitted concentration of half-maximal effect
Summary of the method: as §2

[13] = qHTS RealTime-Glo MT Cell Viability Assay in HepG2 cells - 8 hour (AID 1224873); note: nearly all actives have a fitted effect of over 55% in size
Summary of the method: as §4

[14] = qHTS RealTime-Glo MT Cell Viability Assay in HEK293 cells - 40 hour (AID 1224874); conditions: RealTime-Glo luminescence; max response: active compounds read low; note: nearly all actives have a fitted effect of over 50% in size; note: potency is the fitted concentration of half-maximal effect
Summary of the method: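 Tox21 screen in HEK293 using RealTime-Glo MT chemistry, with cells and reagent co-dispensed. Luminescence proportional to viable cell number was captured at intervals during 40 h compound exposure at 37 C.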

[15] = A CellTox Green Cytotoxicity Assay to monitor cytotoxicity in HEK293 cells - 24 hour (AID 1224875); note: nearly all actives have a fitted effect of over 45% in size
Summary of the method: as §3

[16] = A CellTox Green Cytotoxicity Assay to monitor cytotoxicity in HepG2 cells - 16 hour (AID 1224876); note: nearly all actives have a fitted effect of over 45% in size
Summary of the method: (§5)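 Nonlytic assay: viable cells exclude the dye, so fluorescence scales with cell death. HepG2 at 600 cells/well, compounds added after 5 h, signal read across 40 h.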

[17] = qHTS RealTime-Glo MT Cell Viability Assay in HepG2 cells - 32 hour (AID 1224877); note: nearly all actives have a fitted effect of over 55% in size
Summary of the method: as §1

[18] = A CellTox Green Cytotoxicity Assay to monitor cytotoxicity in HepG2 cells - 40 hour (AID 1224879); note: nearly all actives have a fitted effect of over 40% in size
Summary of the method: as §5

[19] = A CellTox Green Cytotoxicity Assay to monitor cytotoxicity in HepG2 cells - 24 hour (AID 1224878); note: nearly all actives have a fitted effect of over 45% in size
Summary of the method: as §5

[20] = qHTS assay to identify small molecule antagonists of the estrogen related receptor (ERR) signaling pathway from Tox21 library (AID 1224848); note: nearly all actives have a fitted effect of over 50% in size
Summary of the method: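 Antagonist-mode screen of the Tox21 10K library in an NTP-provided ERR reporter cell line; 18 h compound exposure at 37 C, luminescence measured with ONE-Glo.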
% is set by controls: 0 for no effect and ±100 for the full control effect.

C=C(C)C(=O)OCCOP(=O)(O)OCCOC(=O)C(=C)C
inactive: Potency [1] | outcome [2] | outcome [3] | outcome [4] | Potency [5] | activity change, positive = activation [6] 5.76% | outcome [7] | Potency [8] | outcome [9] | outcome [10] | Potency [11] | Potency [12] | outcome [13] | max response [14] -2.48% | outcome [15] | outcome [16] | outcome [17] | Potency [18]

N[C@@H](CCC(=O)Nc1ccc([N+](=O)[O-])cc1)C(=O)O
inactive: Potency [1] | outcome [2] | outcome [3] | outcome [4] | Potency [5] | activity change, positive = activation [6] -15.8% | outcome [7] | Potency [8] | outcome [9] | outcome [10] | Potency [11] | Potency [12] | outcome [13] | max response [14] -16.1% | outcome [15] | outcome [16] | outcome [17] | Potency [18]

Cc1c(I)c(=O)n(-c2ccccc2)n1C
inactive: Potency [1] | outcome [2] | outcome [3] | outcome [4] | Potency [5] | activity change, positive = activation [6] 2.79% [at 42.5 µM] | outcome [7] | Potency [8] | outcome [9] | outcome [10] | Potency [11] | Potency [12] | outcome [13] | max response [14] -1.2% | outcome [15] | outcome [17] | outcome [19] | Potency [18]

O=S(=O)(O)c1ccc2cc(O)c(S(=O)(=O)O)cc2c1
inactive: Potency [1] | outcome [2] | outcome [3] | outcome [4] | Potency [5] | outcome [7] | Potency [8] | outcome [9] | outcome [10] | Potency [11] | Potency [12] | outcome [13] | max response [14] -1.21% | outcome [15] | outcome [16] | outcome [17] | outcome [19] | Potency [18]

CCCCCCCCC1CCC(=O)O1 (stereo not drawn)
inactive: Potency [1] | outcome [2] | outcome [3] | outcome [4] | Potency [5] | Potency [20] | outcome [7] | Potency [8] | outcome [9] | Potency [11] | Potency [12] | outcome [13] | max response [14] -1.86% | outcome [15] | outcome [16] | outcome [17] | outcome [19] | Potency [18]

CCOc1cc(NC(C)=O)ccc1C(=O)OC
inactive: Potency [1] | outcome [2] | outcome [3] | outcome [4] | Potency [5] | activity change, positive = activation [6] -6.13% [at 42.5 µM] | outcome [7] | Potency [8] | outcome [9] | outcome [10] | Potency [11] | outcome [13] | max response [14] -4.96% | outcome [15] | outcome [16] | outcome [19] | Potency [18]

Nc1ncnc(Nc2ccccc2)n1
inactive: Potency [1] | outcome [2] | outcome [3] | outcome [4] | Potency [5] | outcome [7] | Potency [8] | outcome [9] | outcome [10] | Potency [11] | Potency [12] | outcome [13] | max response [14] 3.02% | outcome [15] | outcome [16] | outcome [17] | outcome [19] | Potency [18]

O=C(O)C(=O)Cc1ccccc1
inactive: outcome [2] | outcome [3] | outcome [4] | Potency [5] | outcome [7] | Potency [8] | outcome [9] | outcome [10] | Potency [11] | Potency [12] | outcome [13] | max response [14] 14.4% | outcome [15] | outcome [16] | outcome [17] | outcome [19] | Potency [18]
active: Potency [1] 30.6 µM

Cc1ccccc1N=O
inactive: Potency [1] | outcome [2] | outcome [3] | outcome [4] | Potency [5] | activity change, positive = activation [6] 6.56% | outcome [7] | Potency [8] | outcome [9] | outcome [10] | Potency [11] | outcome [13] | max response [14] 9.08% | outcome [15] | outcome [16] | outcome [17] | outcome [19] | Potency [18]

CC(=O)Nc1ccc(S(=O)(=O)Nc2ccc([N+](=O)[O-])cc2)cc1
inactive: Potency [1] | outcome [2] | outcome [3] | outcome [4] | Potency [5] | outcome [7] | Potency [8] | outcome [9] | outcome [10] | Potency [11] | Potency [12] | outcome [13] | max response [14] -8.9% | outcome [15] | outcome [16] | outcome [17] | outcome [19] | Potency [18]

Cc1ccc2ccc(Cl)cc2n1
inactive: Potency [1] | outcome [2] | outcome [3] | outcome [4] | Potency [5] | outcome [7] | Potency [8] | outcome [9] | outcome [10] | Potency [11] | Potency [12] | outcome [13] | max response [14] 6.03% | outcome [15] | outcome [16] | outcome [17] | outcome [19] | Potency [18]

CC(C)C(=O)OCc1cccc(OC(=O)[C@@H]2N3C(=O)[C@@H](NC(=O)Cc4ccccc4)[C@H]3SC2(C)C)c1
inactive: Potency [1] | outcome [2] | outcome [3] | outcome [4] | Potency [5] | outcome [7] | Potency [8] | outcome [9] | outcome [10] | Potency [11] | Potency [12] | outcome [13] | max response [14] 0.269% | outcome [15] | outcome [16] | outcome [17] | outcome [19]

c1ccc2nccnc2c1
inactive: Potency [1] | outcome [2] | outcome [3] | outcome [4] | Potency [5] | outcome [7] | Potency [8] | outcome [9] | outcome [10] | Potency [11] | Potency [12] | outcome [13] | max response [14] 5.36% | outcome [15] | outcome [16] | outcome [17] | Potency [18]

O=C(Nc1ccc(Cl)c(Cl)c1)C1CC1
inactive: Potency [1] | outcome [2] | outcome [3] | outcome [4] | Potency [5] | activity change, positive = activation [6] -22.3% [at 42.5 µM] | outcome [7] | outcome [9] | outcome [10] | Potency [11] | outcome [13] | outcome [16] | outcome [17] | Potency [18]
active: Potency [8] 9.52 µM | Potency [12] 9.52 µM | Potency [14] 8.49 µM
